We go through 29 compounds from PubChem BioAssay (NCATS).

The target in experiment [1] is Cellular tumor antigen p53 (Homo sapiens) (UniProt P04637). In words: Primary qHTS for small molecule compounds that upregulate eGFP-tagged delta133p53alpha (in N-terminal) cells. (AID 2060322).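 For activation: series mostly up to about 56 µM; 0% = DMSO vehicle and 100% = reference activator.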 Note: nearly all actives have a fitted effect of over 75% in size. Note: potency is the fitted concentration of half-maximal effect. Conditions: NCI-H358 eGFP-delta133p53alpha fluorescence, 24 h; activation: stronger effect = higher value. Put shortly:
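NCI-H358 cells pre-induced 24 h with 10 ng/ml doxycycline to express N-terminal eGFP-delta133p53alpha, then dosed 24 h at 37C without doxycycline; fixed, Hoechst-stained, GFP intensity by laser scanning cytometry, normalized to DMSO (0%) and 57.5 uM 5-azacytidine (100%).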

Experiment [2] has as its target Aldehyde dehydrogenase, mitochondrial (Homo sapiens) (UniProt P05091). In words: qHTS for Inhibitors of the Aldehyde Dehydrogenase Family (ALDH2) Primary screen (AID 2061308).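 Note: plate controls were vehicle for no effect and reference inhibitor for full effect; nearly all actives have a fitted effect of over 55% in size.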
The target in experiment [3] is Retinaldehyde dehydrogenase 3 (Homo sapiens) (UniProt P47895). Nature of the experiment: qHTS for Inhibitors of the Aldehyde Dehydrogenase Family (ALDH1A3) Validation screen (AID 2061312). Note: % is set by controls: 0 for no effect and ±100 for the full control effect; nearly all actives have a fitted effect of over 45% in size.
Experiment [4] shares this target. Nature of the experiment: qHTS for Inhibitors of the Aldehyde Dehydrogenase Family (ALDH1A3) Primary screen (AID 2061315).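 Note: plate controls were DMSO vehicle for no effect and reference inhibitor for full effect.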

Several values for one entry are separate records, joined by “and”; a condition that tells them apart may be missing. Identical values can stand only once. Inconclusive results are not listed. Unmarked numbers belong to inactive results. Activity calls are given as the source filed them. Calls come from the whole dose curve; as a rule, active = well fitted curve in the direction sought with a large enough effect; inconclusive = small, poorly fitted or top-dose-only effect, or another doubt; inactive = no such curve, though single readings can be large; an effect the other way counts as inactive or inconclusive.

Chain of Cellular tumor antigen p53 (Homo sapiens) (P04637 whole entry, looked up): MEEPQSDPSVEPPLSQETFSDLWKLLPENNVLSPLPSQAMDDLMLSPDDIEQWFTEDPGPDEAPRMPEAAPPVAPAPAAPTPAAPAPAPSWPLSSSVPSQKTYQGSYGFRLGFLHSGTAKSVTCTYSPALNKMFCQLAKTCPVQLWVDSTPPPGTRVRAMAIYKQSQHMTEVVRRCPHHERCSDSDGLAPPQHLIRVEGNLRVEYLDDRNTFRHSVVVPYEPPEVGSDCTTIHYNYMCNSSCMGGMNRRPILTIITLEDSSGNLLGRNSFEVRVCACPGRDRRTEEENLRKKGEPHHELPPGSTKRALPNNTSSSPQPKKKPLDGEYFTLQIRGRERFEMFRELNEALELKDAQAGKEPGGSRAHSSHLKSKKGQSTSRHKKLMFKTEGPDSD

Turning to `COc1ccc(C(=O)NCc2cc(C(C)C)no2)cc1OC1CCN(C)CC1`, the activation in experiment [1] is 4.77%. For the same compound, the Potency entry in experiment [2], in experiment [3] and in experiment [4] was “inactive” each time.

Consider `COC(=O)N1CCC(n2ncc3c(N4CCOCC4)nc(-c4ccc(NC(=O)NC5CC5)cc4)nc32)CC1`, for which the activation in experiment [1] was 12.4%. Also, the Potency result in experiment [2], in experiment [3] and in experiment [4] was “inactive” in each case.

Regarding `CN[C@@H]1[C@@H](O)[C@@H](O[C@@H]2[C@@H](O)[C@H](O[C@H]3O[C@@H]([C@@H](C)NC)CC[C@H]3N)[C@@H](N)C[C@H]2N)OC[C@]1(C)O`, the activation in experiment [1] is -8.59%. Moreover, the Potency entry in experiment [2], in experiment [3] and in experiment [4] was “inactive” each time.

On to `O=C(O)Cn1nnc(-c2ccc(CN(CCCCOc3ccc(CN4CCCC4)cc3)CCc3ccccc3)cc2)n1`, for which, in experiment [1], the activation was 7.16%. Further, the Potency result in experiment [2], in experiment [3] and in experiment [4] was “inactive” in each case.

For `O=C(CNC(=O)c1cccc(C(F)(F)F)c1)N[C@@H]1CCN(Cc2ccc(Cl)cc2)C1`, in experiment [1], the activation is -2.86%. Also, the Potency entry in experiment [2], in experiment [3] and in experiment [4] was “inactive” throughout.

In the case of `Cc1occc1C(=O)n1ccnc1`, the activation in experiment [1] is 1.43%. For the same compound, the Potency entry in experiment [2], in experiment [3] and in experiment [4] was “inactive” each time.

Take `CCC1C(=O)N(C)c2cnc(Nc3ccc(C(=O)NC4CCC(N5CCN(CC6CC6)CC5)CC4)cc3OC)nc2N1C(C)C` (stereo unspecified): the activation in experiment [1] is 37.2%. In addition, the Potency result in experiment [2], in experiment [3] and in experiment [4] was “inactive” each time.

As to `Cc1nc(C)c(-c2ccc(C3CCC(CC(=O)O)CC3)cc2)nc1C(N)=O` (stereo unspecified), the activation in experiment [1] was -13.4%. The Potency result in experiment [2], in experiment [3] and in experiment [4] was “inactive” in each case.

Consider `CS(=O)(=O)NCC1CCC(Nc2nc3c(s2)CCSc2ccccc2-3)CC1` (stereo unspecified), for which the activation in experiment [1] is -6.21%. The Potency result in experiment [2], in experiment [3] and in experiment [4] was “inactive” in each case.

Regarding `O=c1cc(N2CCOCC2)nc2c3ccccc3ccn12`, in experiment [1], the activation was 6.21%. Besides, the Potency entry in experiment [2], in experiment [3] and in experiment [4] was “inactive” in each case.

Regarding `Cc1nc(C#Cc2ccnc(Cl)c2)c(C)n1-c1ccc(F)cc1`, the activation in experiment [1] is -12.9%. For the same compound, the Potency entry in experiment [2], in experiment [3] and in experiment [4] was “inactive” each time.

As to `Cc1cccc2c1NC(=O)C2(c1ccc(O)cc1)c1ccc(O)cc1`, in experiment [1], the Potency was 213 nM (active). In addition, the Potency result in experiment [2], in experiment [3] and in experiment [4] was “inactive” each time.

On to `CC1CCN(c2cc(NC(=O)c3ccccc3)ncn2)CC1`, for which, in experiment [1], the activation is 22.4%. The Potency entry in experiment [2], in experiment [3] and in experiment [4] was “inactive” in each case.

`O=C(Nc1nc2ccccc2n1CCc1ccccc1)c1ccccc1`: in experiment [1], the activation was 6.68%. In addition, the Potency entry in experiment [2], in experiment [3] and in experiment [4] was “inactive” each time.

Take `O=C(NCCN1CCN(c2cccc3c2OCCO3)CC1)c1ccc(F)cc1`: in experiment [1], the activation is -9.07%. Further, the Potency result in experiment [2], in experiment [3] and in experiment [4] was “inactive” each time.

Consider `CN1CCN(c2nc(-c3ccc(C(=O)NC4(C(=O)NCC#N)CCCCC4)cc3)cs2)CC1`, for which, in experiment [1], the activation was -19.1%. Also, the Potency result in experiment [2], in experiment [3] and in experiment [4] was “inactive” in each case.

`CCOC(=O)COc1ccc2c(c1)C[C@@H](NC[C@H](O)c1cccc(Cl)c1)CC2`: the activation in experiment [1] is 11.9%. Also, the Potency entry in experiment [2], in experiment [3] and in experiment [4] was “inactive” throughout.

Regarding `Cn1c(SCC(=O)N2CCC[C@H]2C(=O)Nc2ccccc2-c2ccccc2)nc2ccccc21`, in experiment [1], the activation was 4.77%. The Potency entry in experiment [2], in experiment [3] and in experiment [4] was “inactive” throughout.

Regarding `COc1cc(Br)c(S(=O)(=O)Nc2ccc(Cl)c(O[C@@H]3CCN(C)C3)c2)cc1OC`, the activation in experiment [1] is 21.5%. The Potency entry in experiment [2], in experiment [3] and in experiment [4] was “inactive” each time.

As for `CC(C)(C[C@@](O)(Cc1cc2ccncc2[nH]1)C(F)(F)F)c1cc(F)ccc1O`, the activation in experiment [1] was 13.4%. In addition, the Potency result in experiment [2], in experiment [3] and in experiment [4] was “inactive” in each case.

In the case of `Cn1c(=O)cc(N2CCCC(N)C2)n(Cc2ccccc2C#N)c1=O` (stereo unspecified), the activation in experiment [1] was 0%. Besides, the Potency entry in experiment [2], in experiment [3] and in experiment [4] was “inactive” in each case.

Consider `CC(C)(O)c1ccccc1CC[C@@H](SCC1(CC(=O)O)CC1)c1cccc(/C=C/c2ccc3ccc(Cl)cc3n2)c1`, for which, in experiment [1], the activation is -15.3% and -1.91%. Moreover, the Potency result in experiment [2], in experiment [3] and in experiment [4] was “inactive” throughout.

With `OC1CCC(Nc2nc(-c3ccccc3)nc3[nH]ccc23)CC1` (stereo unspecified), the activation in experiment [1] was -8.11%. Besides, the Potency entry in experiment [2], in experiment [3] and in experiment [4] was “inactive” in each case.

For `COc1ccc([C@H](Cc2ccncc2)c2ccccc2)cc1OC1CCCC1`, in experiment [1], the activation is -2.86%. In addition, the Potency entry in experiment [2], in experiment [3] and in experiment [4] was “inactive” throughout.

As for `CN(C)C(=O)C(O)C(Cc1ccccc1)NC(=O)c1cc2cc(Cl)ccc2[nH]1` (stereo unspecified), the activation in experiment [1] is -1.43%. The Potency result in experiment [2], in experiment [3] and in experiment [4] was “inactive” in each case.

As to `OC1(c2ccc(Cl)c(C(F)(F)F)c2)CCN(CCCC(c2ccc(F)cc2)c2ccc(F)cc2)CC1`, the activation in experiment [1] is 13%. Also, the Potency result in experiment [2], in experiment [3] and in experiment [4] was “inactive” each time.

Regarding `CC1=C(C(=O)Nc2cc(Cl)ccc2Cl)C(c2ccco2)C2=C(CCCC2=O)N1` (stereo unspecified), the activation in experiment [1] was 17.7%. The Potency result in experiment [2], in experiment [3] and in experiment [4] was “inactive” each time.

For `CS(=O)(=O)c1ccc([C@@H](O)[C@@H](CF)NC(=O)C(Cl)Cl)cc1`, the activation in experiment [1] is -2.82% and -2.86%. Moreover, the Potency result in experiment [2], in experiment [3] and in experiment [4] was “inactive” each time.

Regarding `N[C@@H](CC(=O)N1CCn2c(nnc2C(F)(F)F)C1)Cc1[nH]nc2c(F)c(F)ccc12`, in experiment [1], the activation was -3.82%. Moreover, the Potency entry in experiment [2], in experiment [3] and in experiment [4] was “inactive” in each case.
